Pf growth 48h: Primary qHTS for delayed death inhibitors of the malarial parasite plastid, 48 hour incubation. P. falciparum luciferase growth in erythrocytes, 48 h. Potency, µM (doses to about 28.7 µM), for inactives: at the highest dose activity change, negative = inhibition, usual class: inhibitors. 310,000 tested, 5.9% active. AID 504832, 2011; note: potency is the fitted concentration of half-maximal effect
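Erythrocytes infected with P. falciparum carrying an integrated firefly luciferase reporter (2% hematocrit, 0.1% parasitemia final) were exposed to compounds in RPMI 1640 with 0.5% Albumax at 37 C, 5% CO2. Growth inhibition was scored as reduced luminescence.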
Pf growth 96h: Primary qHTS for delayed death inhibitors of the malarial parasite plastid, 96 hour incubation | P. falciparum luciferase reporter growth, 96 h | Potency, µM (series often up to 28.7 µM), without a hit: at the highest dose activity change, negative = inhibition, hits mostly inhibitors | 320,000 tested, 6.9% active | AID 504834, 2011; note: potency is the fitted concentration of half-maximal effect
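Erythrocytes infected with luciferase-expressing P. falciparum were dispensed at 2% hematocrit and 0.05% parasitemia (final), then incubated with compounds 96 hours at 37 C in 5% CO2. Luminescence after detection reagent addition reported growth.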
HCV inh: qHTS Assay for Inhibitors of Hepatitis C Virus (HCV). Huh7.5.1 HCVcc-Cre infection, luciferase reporter, 44 h. Potency, µM (highest dose often 41.8 µM), for inactives: top-dose activity change, negative = inhibition, hits mostly inhibitors. 340,000 tested, 3.4% active; note: potency is the fitted concentration of half-maximal effect
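Luciferase read-out (15 sec integration) after a 15 min room-temperature substrate step quantifies HCVcc-Cre infection. Cells, 1,000 per well, had compound added 4 h post-plating, then virus at ~0.5 moi, and were cultured 44 h.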
MARV entry inh: qHTS for inhibitors of binding or entry into cells for Marburg Virus; Marburg virus pseudotyped entry inhibition, cell reporter; Potency, µM (doses to about 37.8 µM), for the others: top-dose activity change, negative = inhibition, most hits filed as inhibitors; 300,000 tested, 1.8% active; AID 540276, 2011; calls by dose curve; tested in HEK293 cells; note: potency is the fitted concentration of half-maximal effect
HCMV inh: qHTS Assay for inhibitors of the human cytomegalovirus (HCMV). HFF cells, HCMV-luciferase reporter, 72 h; hits give low values. activity change, negative = inhibition, % at 57.5 µM. 410,000 tested, 4.5% active. AID 1259415, 2018; in the data active = activity change below about -60%; inconclusive = no clear call, values can overlap the other calls; inactive = above about -39%
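HFF cells seeded 16 h at 37C, treated with compounds, infected with luciferase-reporter HCMV at MOI 1 PFU/cell; luciferase read at 72 h post infection, normalized to buffer-only and Salinomycin controls.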
Lassa entry inh: qHTS for Inhibitors of binding or entry into cells for Lassa Virus. Lassa virus pseudotype entry inhibition, cell reporter. Potency, µM (titrated, usually from 37.9 µM), for the others: at the top dose activity change, negative = inhibition, usual class: inhibitors. 300,000 tested, 1.2% active. AID 540256, 2011; calls by dose curve; tested in HEK293 cells; note: potency is the fitted concentration of half-maximal effect; nearly all actives have a fitted effect of over 50% in size
* hit, by the source's call; ? = inconclusive; / = no result given; [ ] = remark or other dose. Hits are enriched below; roughly 14% of the tested compounds scored in any of these assays. Unless noted, calls come from the whole dose curve; as a rule, active = well fitted inhibition curve with a large enough effect; inconclusive = small, poorly fitted or top-dose-only effect, or another doubt; inactive = no such curve, though single readings can be large or run the other way. % is set by controls: 0 for no effect and ±100 for the full control effect.

SMILES | Pf growth 48h | Pf growth 96h | HCV inh | MARV entry inh | HCMV inh | Lassa entry inh
Cc1ccc(CSc2nnc(SCC(=O)N/N=C/c3c(C)nn(-c4ccccc4)c3C)s2)cc1 | 25% | ? | ? | ? | -9 | 8.2µM*
COc1ccc(C2c3c(ncn(CCCN4CCOCC4)c3=N)Oc3ccc4ccccc4c32)cc1OC (configuration not stated) | 4.1µM* | 1.9µM* | 22µM* | / | -12 | /
O=C(NC(=S)Nc1nc(-c2ccccc2)cs1)c1cncc(Br)c1 | ? | ? | -20% | -18% | -14 | ?
CCC(C(=O)NCc1cccc(Br)c1)n1nc(C)c2c(C)n(-c3ccccc3)nc2c1=O (configuration not stated) | / | / | / | / | ? | -19%[46.1 µM]
COc1ccccc1N1CCN(C(=O)c2cccc3c(=O)c(C)c(-c4ccccc4)oc23)CC1 | ? | ? | ? | -5% | -66* | /
CCOC(=O)c1c(NC(=O)C2C3C=CC(C3)C2C(=O)O)sc2c1CC(C)(C)OC2 (configuration not stated) | ? | ? | 9% | 19%[46.1 µM] | -36 | -10%
CCCNC(=O)c1ccc(C)c(NC(=O)C2=C(C)OCCS2)c1 | -5% | 42% | -2% | 4%[46.1 µM] | -77* | 10%[46.1 µM]
Cc1ccc(C(C(=O)NC2CCCCC2)N2CCN(C(=O)c3ccco3)CC2)cc1 (configuration not stated) | 12µM* | -24% | 4% | -18% | 83 | -15%
COC(=O)c1[nH]c2ccc(Cl)cc2c1NC(=O)CN1CCc2cc(OC)c(OC)cc2C1 | ? | / | ? | ? | 58 | ?
O=C(NCc1ccccc1)C1C(c2ccc3c(c2)OCO3)=Nc2ccccc2N1C(=O)c1ccco1 (configuration not stated) | / | / | / | / | -62* | /
COc1cc([N+](=O)[O-])ccc1NC(=O)Nn1cnnc1 | 11% | 13µM* | -8% | / | 11 | /
O=C(Nc1ccc(F)cc1)C1CCN(c2nc3ccccc3nc2C(F)(F)F)CC1 | / | / | / | / | -3 | 15%[46.1 µM]
Cc1ccc(-n2ccc(=O)c(C(=O)Nc3ccc(S(=O)(=O)N4CCOCC4)cc3)n2)cc1 | 23% | 0% | 5% | -15%[46.1 µM] | -17 | -3%[46.1 µM]
CCOc1ccc(NC(=O)C(C)Oc2ccccc2C(=O)Nc2ccc(C)c(Cl)c2)cc1 (configuration not stated) | ? | ? | 11µM* | -24% | 88 | -7%
COC(=O)c1c(NC(=O)CN2CCC3(O)CCCCC3C2c2ccc(OC)cc2OC)sc(C)c1C (configuration not stated) | 12µM* | -18% | ? | ? | ? | -10%
Cc1cc(C)n(-c2ccc(NC(=O)C3CCCCN3C(=O)c3ccoc3)cc2)n1 (configuration not stated) | -5% | 9.3µM* | -18% | 1% | / | 13%
O=S(=O)(NCc1cccnc1)c1ccc2c(c1)OCCO2 | 2% | 13µM* | -9% | 0% | -4 | 0%
COc1cccc(-c2sc3ccc(OC)cc3c2C#CCC(C)O)c1 (configuration not stated) | ? | ? | ? | / | 54 | /
CCOC(=O)C(=O)N(C)c1c(CC)nc2c(OCc3ccccc3OC)cccn12 | / | / | / | / | 13 | /
Cc1cccc(NC(=O)CSc2nnc(CNC(=O)c3ccc(S(=O)(=O)N(C)C)cc3)n2-c2cccc(C)c2)c1 | ? | 7.4µM* | ? | -36% | -14 | 14µM*
CCN1CCN(C(=O)c2ccccc2N(Cc2ccccc2)S(=O)(=O)c2ccc(C)cc2)CC1 | / | 15µM* | ? | 5.8µM* | 7 | ?
CC(C)c1ccc(OCc2cc(=O)n3c4c(sc3n2)CCCC4)cc1 | / | / | / | -2%[46.1 µM] | -7 | 13%[46.1 µM]
COc1ccc(/C=C2\CCn3c2nc2cc(C(=O)O)ccc2c3=O)cc1O | -7% | 13µM* | 13% | ? | 13 | 6%
C=C(C)CCCN1C=C(C(C)=O)C(c2ccccc2)NC1=O (configuration not stated) | / | / | / | 2%[14.2 µM] | / | /
CC(C(=O)OCC(=O)c1ccc([N+](=O)[O-])cc1)N1C(=O)C2C3C=CC(C3)C2C1=O (configuration not stated) | 23% | 2% | 15% | 17% | -35 | -12%
SMILES | Pf growth 48h | Pf growth 96h | HCV inh | MARV entry inh | HCMV inh | Lassa entry inh
CN1CCN(/C(=N\O)c2nonc2N)CC1 | 15% | 15µM* | 12% | -1% | 9 | 17%
CCC(C)NC(=O)c1ccc2c(c1)N=C(C)c1cc(C)ccc1S2 (configuration not stated) | / | / | / | ? | -72* | -17%[46.1 µM]
CC(C)c1nnc(NC(=O)c2nc(S(=O)(=O)Cc3ccccc3F)ncc2Cl)s1 | 18% | 92% | ? | / | -111* | /
COc1ccc(NC(=O)CC2SC(N3CCCC3)=NC2=O)cc1Cl (configuration not stated) | / | / | -3% | / | 10 | /
CCOC(=O)c1c(C)[nH]c(C)c1S(=O)(=O)N1CCCC(C(=O)Nc2cccc(C)n2)C1 (configuration not stated) | / | / | / | / | -6 | 5%[46.1 µM]
O=C1CC[C@@H](C(=O)N2CSC[C@@H]2C(=O)Nc2cccc(C(F)(F)F)c2)N1 | / | / | / | / | -28 | /
COc1cc2c(cc1NC(=O)COc1ccccc1OC)oc1ccccc12 | 36% | 0% | ? | -25% | -21 | 1%
N#C/C(=C\c1ccc(-c2ccc(F)cc2F)o1)c1nc2ccccc2[nH]1 | / | / | / | / | 7 | ?
Cc1cc(C(=O)N/N=C/c2ccc3c(c2)OCO3)c(C)n1-c1ccc(F)cc1 | -22% | 10% | ? | -13%[46.1 µM] | ? | 6%
O=C(Nc1ccc2snnc2c1)Nc1cccc2ccccc12 | ? | / | 10µM* | ? | -88* | ?
C=CCn1c(NC(=O)c2ccccc2)nc2ccccc21 | ? | 12µM* | ? | / | 37 | /
CCOc1ccc(C(=O)Nc2ccc(S(=O)(=O)N3CCCCC3c3cccnc3)cc2)cc1 (configuration not stated) | / | / | / | / | -89* | ?
COc1cc(NC(=O)c2ccccc2[N+](=O)[O-])ccc1NC(=O)C(C)C | 7% | 9.3µM* | 0% | -2% | -20 | 11%
CCOc1ccc(N2CC(C(=O)NCC(=O)Nc3ccc(F)c(F)c3F)CC2=O)cc1 (configuration not stated) | -20% | -27% | 4% | / | -4 | /
CCOC(=O)N1CCN(Cc2nc3cc(NC(=O)c4ccc([N+](=O)[O-])cc4)ccc3n2C(C)C)CC1 | / | / | / | ? | -83* | 1%[46.1 µM]
COc1ccc2c(c1)CO[C@]21O[C@H](CCO)C[C@H](O)[C@H]1O | / | / | / | / | 4 | /
Cc1cccc(NC(=O)Nc2ccc3c(c2)N(C)C(=O)CS3)n1 | / | 10µM* | -11% | / | 127 | /
O=S(=O)(c1cccc(F)c1)N1CCc2sccc2C1c1ccc(OC(F)(F)F)cc1 (configuration not stated) | 13µM* | ? | ? | ? | -26 | ?
CC1(C)OC2COC(c3[nH]nc4c(=O)[nH]c(=O)[nH]c34)C2O1 (configuration not stated) | / | / | / | / | -29 | /
Cc1ccc(CNC(=O)C2CC(c3cccc([N+](=O)[O-])c3)=NO2)cc1 (configuration not stated) | 2.6µM* | 42% | ? | / | -11 | /
COc1cc2c(cc1NC(=O)CC1SC(N3CCCC3)=NC1=O)oc1ccccc12 (configuration not stated) | 6.6µM* | 1.2µM* | 11µM* | ? | 70 | -13%
